# Data published in PubChem BioAssay (NCI).
# This is part of a sample that, as a whole, favours compounds with a hit. Of some 79,000 tested, about 15% had one in any assay. Values without a mark were called inactive. The source made the active and inactive calls. No stated cut-off is given here; in the data, active means growth inhibition above about 70%; inactive means the rest.
# Tests used:
# [1] = NCI Yeast Anticancer Drug Screen. Data for the rad52 strain (AID 147);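 further: 0% = growth of vehicle-treated control cultures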; settings: S. cerevisiae rad52 mutant growth inhibition, hits give high values
# In short: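 The repair-mutant yeast strain was incubated with compounds, then growth was read and inhibition derived relative to vehicle.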
# [2] = NCI Yeast Anticancer Drug Screen. Data for the wt1 strain (AID 149);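 further: 0% = growth of vehicle-treated wt1 cultures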; settings: S. cerevisiae wt1 strain (SPY 50644) growth inhibition, hits give high values
# In short: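 The wt1 strain was treated with compounds, and growth was compared with vehicle-treated cultures to give inhibition.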
# [3] = NCI Yeast Anticancer Drug Screen. Data for the rad50EPP+ strain (AID 151);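 further: 0% = growth of vehicle-treated control cultures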; settings: S. cerevisiae rad50 mutant strain, hits give high values
# In short: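 Vehicle-normalised growth inhibition; rad50EPP+ yeast strain, altered in DNA damage repair, compound-treated.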
# [4] = NCI Yeast Anticancer Drug Screen. Data for the mgt1 strain (AID 153); settings: S. cerevisiae mgt1 mutant growth inhibition, hits give high values
# In short: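 Vehicle-normalized growth inhibition is determined in mgt1 yeast, a strain selected for a defined alteration in DNA repair or cell cycle control.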
# [5] = NCI Yeast Anticancer Drug Screen. Data for the rad50 strain (AID 155);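 further: 0% = growth of vehicle-only cultures of the same strain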; settings: S. cerevisiae rad50 strain growth inhibition, hits give high values
# In short: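 Cells are treated with compound, grown, and their growth is then scored against vehicle-only cultures of the same repair-deficient yeast strain.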
# [6] = NCI Yeast Anticancer Drug Screen. Data for the mec2-1 strain (AID 157); settings: S. cerevisiae mec2-1 strain, hits give high values
# In short: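 Mutant yeast (mec2-1) grown with compound; growth inhibition relative to vehicle control reported.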
# [7] = NCI Yeast Anticancer Drug Screen. Data for the rad14 strain (AID 159);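 further: 0% = growth of vehicle-treated control cultures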; settings: S. cerevisiae rad14 strain growth inhibition, hits give high values
# In short: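 Readout: yeast growth inhibition, referenced to vehicle-only cultures. Strain bears a defined alteration in DNA damage repair.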
# [8] = NCI Yeast Anticancer Drug Screen. Data for the sgs1 mgt1 strain (AID 161);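 further: 0% = growth of cultures given vehicle only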; settings: S. cerevisiae sgs1 mgt1 strain, hits give high values
# In short: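 Compounds are added to genetically altered yeast, and growth is compared with cultures given vehicle alone to give percent inhibition.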
# [9] = NCI Yeast Anticancer Drug Screen. Data for the CLN2oe strain (AID 163);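 further: 0% = growth of vehicle-only control cultures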; settings: S. cerevisiae CLN2oe strain, hits give high values
# In short: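 Compounds are applied to yeast harbouring a defined cell-cycle control change; reduced growth compared with vehicle-treated controls gives the value.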
# [10] = NCI Yeast Anticancer Drug Screen. Data for the cln2 rad14 strain (AID 165);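 further: 0% = growth equal to vehicle treated cultures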; settings: S. cerevisiae cln2 rad14 strain, hits give high values
# In short: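 Readout is yeast growth inhibition versus vehicle-treated controls, using a strain with cln2 and rad14 alterations exposed to compound.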
# [11] = NCI Yeast Anticancer Drug Screen. Data for the bub3 strain (AID 167); settings: S. cerevisiae bub3 mutant strain, hits give high values
# In short: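 Part of a panel of yeast mutants defective in DNA damage repair or cell cycle regulation. Each strain is grown with compound, and inhibition is calculated relative to solvent-treated cultures.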
# [12] = NCI Yeast Anticancer Drug Screen. Data for the wt2 strain (AID 169);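 further: 0% = growth of vehicle-treated yeast cultures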; settings: S. cerevisiae wt2 strain growth inhibition, hits give high values
# In short: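 Against vehicle-treated controls, the growth of yeast exposed to each compound was compared, and the inhibition was recorded.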
# [13] = NCI Yeast Anticancer Drug Screen. Data for the mlh1 strain (AID 171);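 further: 0% = growth of vehicle-treated control cultures of the same strain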; settings: S. cerevisiae mlh1 strain growth inhibition, hits give high values
# In short: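 Measured: yeast growth. Reference: vehicle-treated controls. Organism: strain with a defined alteration affecting DNA damage repair or cell cycle control, treated with compound.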
# [14] = NCI Yeast Anticancer Drug Screen. Data for the sgs1 strain (AID 173);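 further: 0% = growth of vehicle-only control cultures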; settings: S. cerevisiae sgs1 mutant, hits give high values
# In short: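 Each compound was added to cultures of the altered yeast strain. Growth was recorded, and inhibition was derived by comparison with vehicle controls.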
# [15] = NCI Yeast Anticancer Drug Screen. Data for the mlh1 rad18 strain (AID 175); settings: S. cerevisiae mlh1 rad18 strain growth inhibition, hits give high values
# In short: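 Genetically defined yeast (DNA repair-deficient) exposed to compounds; growth inhibition determined relative to vehicle.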
# [16] = NCI Yeast Anticancer Drug Screen. Data for the rad18 strain (AID 177); settings: S. cerevisiae rad18 mutant growth inhibition, hits give high values
# In short: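 Vehicle-treated cultures served as the baseline for scoring compound-induced growth inhibition in DNA-repair-mutant yeast.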
# [17] = at 5.0 µM (retest, dose inferred, filed as 0.5)
# [18] = at 50.0 µM (retest, dose inferred, filed as 5.0)
structure (smiles),measurement,setting,value
CCC(C)(c1ccc(O)c(C)c1)c1ccc(O)c(C)c1,growth inhibition,[1]; at 1.2 µM,-36%
same,growth inhibition,[1]; at 3.7 µM,-19%
same,growth inhibition,[1]; at 11.0 µM,42%
same,growth inhibition,[1]; at 33.0 µM,98% (active)
same,growth inhibition,[1]; at 100.0 µM,98% (active)
same,growth inhibition,[2]; at 1.2 µM,-17%
same,growth inhibition,[2]; at 3.7 µM,-23%
same,growth inhibition,[2]; at 11.0 µM,29%
same,growth inhibition,[2]; at 33.0 µM,98% (active)
same,growth inhibition,[2]; at 100.0 µM,99% (active)
same,growth inhibition,[3]; at 1.2 µM,-31%
same,growth inhibition,[3]; at 3.7 µM,-38%
same,growth inhibition,[3]; at 11.0 µM,-43%
same,growth inhibition,[3]; at 33.0 µM,-41%
same,growth inhibition,[3]; at 100.0 µM,12%
same,growth inhibition,[4]; at 1.2 µM,-49%
same,growth inhibition,[4]; at 3.7 µM,-39%
same,growth inhibition,[4]; at 11.0 µM,14%
same,growth inhibition,[4]; at 33.0 µM,97% (active)
same,growth inhibition,[4]; at 100.0 µM,99% (active)
same,growth inhibition,[5]; at 1.2 µM,-30%
same,growth inhibition,[5]; at 3.7 µM,-28%
same,growth inhibition,[5]; [17],40%
same,growth inhibition,[5]; at 11.0 µM,52%
same,growth inhibition,[5]; at 33.0 µM,97% (active)
same,growth inhibition,[5]; [18],87% (active)
same,growth inhibition,[5]; at 50.0 µM,92% (active)
same,growth inhibition,[5]; at 100.0 µM,97% (active)
same,growth inhibition,[6]; at 1.2 µM,-66%
same,growth inhibition,[6]; at 3.7 µM,-45%
same,growth inhibition,[6]; [17],42%
same,growth inhibition,[6]; at 11.0 µM,43%
same,growth inhibition,[6]; at 33.0 µM,98% (active)
same,growth inhibition,[6]; [18],90% (active)
same,growth inhibition,[6]; at 50.0 µM,93.3% (active)
same,growth inhibition,[6]; at 100.0 µM,98% (active)
same,growth inhibition,[7]; at 1.2 µM,-38%
same,growth inhibition,[7]; at 3.7 µM,-43%
same,growth inhibition,[7]; at 11.0 µM,15%
same,growth inhibition,[7]; at 33.0 µM,98% (active)
same,growth inhibition,[7]; at 100.0 µM,98% (active)
same,growth inhibition,[8]; [17],-3%
same,growth inhibition,[8]; [18],98% (active)
same,growth inhibition,[8]; at 50.0 µM,93.8% (active)
same,growth inhibition,[9]; at 1.2 µM,-36%
same,growth inhibition,[9]; at 3.7 µM,-28%
same,growth inhibition,[9]; at 11.0 µM,45%
same,growth inhibition,[9]; at 33.0 µM,97% (active)
same,growth inhibition,[9]; at 100.0 µM,98% (active)
same,growth inhibition,[10]; [17],81% (active)
same,growth inhibition,[10]; [18],100% (active)
same,growth inhibition,[10]; at 50.0 µM,92.7% (active)
same,growth inhibition,[11]; at 1.2 µM,-27%
same,growth inhibition,[11]; at 3.7 µM,-13%
same,growth inhibition,[11]; [17],13%
same,growth inhibition,[11]; at 11.0 µM,47%
same,growth inhibition,[11]; at 33.0 µM,97% (active)
same,growth inhibition,[11]; [18],99% (active)
same,growth inhibition,[11]; at 50.0 µM,92.2% (active)
same,growth inhibition,[11]; at 100.0 µM,98% (active)
same,growth inhibition,[12]; at 1.2 µM,-33%
same,growth inhibition,[12]; at 3.7 µM,-31%
same,growth inhibition,[12]; at 11.0 µM,45%
same,growth inhibition,[12]; at 33.0 µM,98% (active)
same,growth inhibition,[12]; at 100.0 µM,99% (active)
same,growth inhibition,[13]; at 1.2 µM,-45%
same,growth inhibition,[13]; at 3.7 µM,-43%
same,growth inhibition,[13]; at 11.0 µM,42%
same,growth inhibition,[13]; at 33.0 µM,91% (active)
same,growth inhibition,[13]; at 100.0 µM,98% (active)
same,growth inhibition,[14]; at 1.2 µM,-32%
same,growth inhibition,[14]; at 3.7 µM,-25%
same,growth inhibition,[14]; at 11.0 µM,39%
same,growth inhibition,[14]; at 33.0 µM,97% (active)
same,growth inhibition,[14]; at 100.0 µM,98% (active)
same,growth inhibition,[15]; [17],30%
same,growth inhibition,[15]; [18],91% (active)
same,growth inhibition,[15]; at 50.0 µM,92.2% (active)
same,growth inhibition,[16]; at 1.2 µM,-55%
same,growth inhibition,[16]; at 3.7 µM,-38%
same,growth inhibition,[16]; at 11.0 µM,30%
same,growth inhibition,[16]; at 33.0 µM,97% (active)
same,growth inhibition,[16]; at 100.0 µM,98% (active)
